Test results as given in PubChem BioAssay (NCI).
About 83,000 compounds went through this panel and 20% of them were active in at least one assay; those are over-represented in the sample as a whole.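 96-well plates, one dose, 48 hours. Percent growth reported; active if below 10.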 Activity calls are given as the source filed them.

Tests used:
Assay in all cases: NCI-60 one-dose screen, 48 h (100 = growth as untreated, 0 = no growth, -100 = all killed)
Settings in all cases: 10 µM unless noted
NCI-H23 lung = tested on: NCI-H23 lung
NCI-H226 lung = tested on: NCI-H226 lung
NCI-H322M lung = tested on: NCI-H322M lung
HOP-62 NSCLC = tested on: HOP-62 NSCLC
NCI-H460 lung = tested on: NCI-H460 lung
HOP-92 NSCLC = tested on: HOP-92 NSCLC
NCI-H522 lung = tested on: NCI-H522 lung
A549/ATCC NSCLC = tested on: A549/ATCC NSCLC
786-0 renal = tested on: 786-0 renal
COLO 205 colon = tested on: COLO 205 colon

Measured: growth

COc1cccc(-c2nc3sccn3c2-c2ccnc(NCCNC(=O)c3ccccc3)n2)c1
inactive: NCI-H23 lung 87.3% | NCI-H226 lung 79.3% | NCI-H322M lung 110% | HOP-62 NSCLC 111% | NCI-H460 lung 84.9% | HOP-92 NSCLC 77.8% | NCI-H522 lung 61.8% | A549/ATCC NSCLC 75.3% | 786-0 renal 78.4% | COLO 205 colon 51.8%

CCOc1cccc(Nc2nc(N)nc3[nH]c4ccc(O)cc4c23)c1
inactive: NCI-H23 lung 68.5% | NCI-H226 lung 79.5% | NCI-H322M lung 65.1% | HOP-62 NSCLC 61.7% | NCI-H460 lung 82% | HOP-92 NSCLC 25.9% | NCI-H522 lung 49.2% | A549/ATCC NSCLC 46.6% | 786-0 renal 52.8% | COLO 205 colon 96.9%

O=C(c1ccccc1)[C@H]1[C@@H]2CCCN2[C@]2(C(=O)Nc3ccc(F)cc32)[C@]12C(=O)Nc1ccccc12
inactive: NCI-H23 lung 93.3% | NCI-H226 lung 79.3% | NCI-H322M lung 97% | HOP-62 NSCLC 86.8% | NCI-H460 lung 93.6% | HOP-92 NSCLC 54.9% | NCI-H522 lung 73.5% | A549/ATCC NSCLC 75.2% | 786-0 renal 87.7% | COLO 205 colon 93.8%

CC(=O)N[C@@H](CNC(=O)c1cc(NC(=O)c2cc(NC(=O)c3cc(NC(=O)c4nccn4C)cn3C)cn2C)cn1C)CC(=O)Nc1cn(C)c(C(=O)Nc2cc(C(=O)Nc3cc(C(=O)Nc4cc(C(=O)NCCCN(C)CCCNC(=O)c5cccc(C(=O)O)c5)n(C)c4)n(C)c3)n(C)c2)n1
active: A549/ATCC NSCLC -10.7%
inactive: NCI-H23 lung 89.9% | NCI-H226 lung 58.4% | NCI-H322M lung 57% | HOP-62 NSCLC 91.6% | NCI-H460 lung 10.6% | HOP-92 NSCLC 106% | NCI-H522 lung 39% | 786-0 renal 82.7% | COLO 205 colon 45.1%

Cc1cn(-c2nc3c(c(NCc4ccccc4)n2)COCC3)c2cccc(C(N)=O)c12
inactive: NCI-H23 lung 58.8% [0.5 µM] | NCI-H226 lung 56.4% [0.5 µM] | NCI-H322M lung 98.8% [0.5 µM] | HOP-62 NSCLC 76.3% [0.5 µM] | NCI-H460 lung 45.8% [0.5 µM] | HOP-92 NSCLC 87.7% [0.5 µM] | NCI-H522 lung 69.5% [0.5 µM] | A549/ATCC NSCLC 84% [0.5 µM] | 786-0 renal 40.9% [0.5 µM] | COLO 205 colon 87.8% [0.5 µM]

O=C(NCCNc1nccc(-c2c(-c3cccc(O)c3)nc3sccn23)n1)c1ccccc1
inactive: NCI-H23 lung 82.6% | NCI-H226 lung 54.5% | NCI-H322M lung 101% | HOP-62 NSCLC 119% | NCI-H460 lung 42.4% | HOP-92 NSCLC 58.6% | NCI-H522 lung 72.7% | A549/ATCC NSCLC 56.3% | 786-0 renal 66.5% | COLO 205 colon 48.5%

COc1ccc(-c2c(C#N)cnc(N)c2-c2nc3cc(C)c(C)cc3[nH]2)cc1
inactive: NCI-H23 lung 44.9% | NCI-H226 lung 99.3% | NCI-H322M lung 38.2% | HOP-62 NSCLC 57% | NCI-H460 lung 36% | HOP-92 NSCLC 68% | NCI-H522 lung 45.6% | A549/ATCC NSCLC 27.2% | 786-0 renal 25.8% | COLO 205 colon 68.7%

COc1ccc2c(c1)OC(N(C(C)=O)C(C)=O)=C(C#N)C2c1ccc(F)cc1 (stereo not given)
active: NCI-H522 lung -5.26%
inactive: NCI-H23 lung 50.9% | NCI-H226 lung 75.2% | NCI-H322M lung 48.8% | HOP-62 NSCLC 39.2% | NCI-H460 lung 15.8% | HOP-92 NSCLC 63.4% | A549/ATCC NSCLC 45.1% | 786-0 renal 28.9% | COLO 205 colon 30.2%

COc1ccc(-c2nn(-c3ccc(NC(=O)c4cc(Cl)cc(Cl)c4)cc3)cc2-c2ccncc2)cc1Cl
inactive: NCI-H23 lung 83.7% | NCI-H226 lung 98.4% | NCI-H322M lung 88.6% | HOP-62 NSCLC 59.9% | NCI-H460 lung 38.3% | HOP-92 NSCLC 84.6% | NCI-H522 lung 87.6% | A549/ATCC NSCLC 53.1% | COLO 205 colon 46.9%
active: 786-0 renal 3.68%

CN(C)CCS(=O)(=O)Nc1cc(-c2ccc3ncnc(Nc4ccc(F)c(Cl)c4)c3c2)cnc1Cl
inactive: 786-0 renal 12.8%
active: NCI-H23 lung -10.1% | NCI-H226 lung 1.48% | NCI-H322M lung -21.5% | HOP-62 NSCLC -5.38% | NCI-H460 lung 7.68% | HOP-92 NSCLC -21.4% | NCI-H522 lung -17.7% | A549/ATCC NSCLC -31.7% | COLO 205 colon -80%

Nc1ncnc2c1c(-c1ccc(Oc3ccccc3)cc1)nn2C[C@H]1SSC[C@H]1O
active: NCI-H226 lung -2.25% | NCI-H460 lung -43.6% | HOP-92 NSCLC -4.52% | NCI-H522 lung -31.1% | A549/ATCC NSCLC -35.8% | COLO 205 colon -83.3%
inactive: NCI-H23 lung 19.3% | NCI-H322M lung 13.4% | HOP-62 NSCLC 20.1% | 786-0 renal 12.9%

c1coc(CSc2ncnc3nc[nH]c23)c1
inactive: NCI-H23 lung 103% | NCI-H226 lung 101% | NCI-H322M lung 125% | HOP-62 NSCLC 99.7% | NCI-H460 lung 111% | HOP-92 NSCLC 57.8% | NCI-H522 lung 80% | A549/ATCC NSCLC 101% | 786-0 renal 97% | COLO 205 colon 113%

Cc1ccc(Cn2cc(COc3ccc4c5ccnc(C)c5n(CCCc5ccccc5)c4c3)nn2)cc1
inactive: NCI-H23 lung 84.3% | NCI-H226 lung 98.9% | NCI-H322M lung 90.6% | HOP-62 NSCLC 87.1% | NCI-H460 lung 103% | HOP-92 NSCLC 68.6% | NCI-H522 lung 66.4% | A549/ATCC NSCLC 94.2% | 786-0 renal 85.9% | COLO 205 colon 92.2%
